Hits are enriched below; roughly 17% of the tested compounds scored in any of these assays.
HepG2 viability = kills HepG2 cells in TGF-b inhibitor counter-screen; HepG2 CAGA-GFP viability, ATP luminescence, 18 h; Potency, µM (top dose mostly 46.1 µM), inactives show at the top dose activity change, negative = cytotoxicity, most hits filed as cytotoxic; 410,000 tested, 0.76% active; AID 588856
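HepG2 CAGA-GFP cells (1000/well, DMEM with 1% FBS) received compound, then TGF-beta at 500 pg/mL final, and were incubated 18 hours at 37 degrees C. Viability was read by CellTiter-Glo luminescence. Media-only wells were set as complete cell-killing and DMSO as no toxicity.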
HT1080 IDH1KD tx = toxicity to HT-1080 IDH1 knockdown cells (counter line); HT-1080 IDH1 knockdown viability, ATP luminescence, 48 h; Potency, µM (doses to about 46.1 µM), without a hit: at the top dose activity, negative = toxicity, most hits filed as cytotoxic; 360,000 tested, 2% active;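 also: 0% = DMSO wells and -100% = cell-free medium wells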
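% activity derives from luminescence (CellTiter-Glo), normalised to DMSO and no-cell wells. HT-1080-IDH1KD cells, 750/well, had 48 h compound exposure at 37 °C.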
TGFb SMAD3 inh = TGF-b pathway inhibition; HepG2 CAGA-GFP TGF-b/SMAD3 reporter, GFP fluorescence, 18 h; TGF-beta stimulated, 500 pg/mL final; Potency, µM (titrated, usually from 46.1 µM), without a hit: at the top dose activity, negative = inhibition, actives largely listed as inhibitors; 410,000 tested, 1.2% active; AID 588855; also: % is scaled to controls: 0 for no effect and ±100 for the full control effect; nearly all actives have a fitted effect of over 65% in size
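HEPG2 CAGA-GFP cells (1000/well, DMEM with 1% FBS) were pre-incubated 2 h at 37 degrees C, given compound by pin tool, then stimulated with TGF-beta at 500 pg/mL final for 18 h before per-cell GFP fluorescence imaging.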
DT40 TDP1 CPT = DT40-hTDP1 cell growth loss with CPT; 420,000 tested, 12% active; Potency, µM (titrated, usually from 46.2 µM), without a hit: top-dose activity change, negative = growth inhibition, hits mostly inhibitors; chicken DT40 Tdp1-/-;hTDP1 cells + 20 nM CPT, ATP luminescence, 48 h; AID 686979; also: % is scaled to controls: 0 for no effect and ±100 for the full control effect; nearly all actives have a fitted effect of over 55% in size
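Cell growth measured by CellTiter-Glo luminescence after a minimum 48 h, 37 C compound exposure with 20 nM CPT in Tdp1-knockout DT40 cells stably expressing hTDP1, seeded 400/well; qHTS titration format.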
HT1080-NT tox = kills 2HG-producing HT-1080-NT fibrosarcoma cells | HT-1080-NT fibrosarcoma viability, CellTiter-Glo ATP luminescence, 48 h | Potency, µM (series often up to 46.1 µM), without a hit: at the top dose activity, negative = less viability, most hits filed as cytotoxic | 360,000 tested, 1.6% active;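 also: NT is the 2HG producing partner of a matched IDH1 knockdown line; 0% = DMSO-treated cells and -100% = media-only wells without cells; nearly all actives have a fitted effect of over 55% in size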
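750 cells/well, RPMI + 5% FBS; 2 h settle, compound pin-transfer, 48 h at 37 degrees C. CellTiter-Glo 10 min RT, luminescence. Normalized to DMSO and media-only wells.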
TDP1 cell noCPT = qHTS for Inhibitors of human tyrosyl-DNA phosphodiesterase 1 (TDP1): qHTS in cells in absence of CPT | DT40 Tdp1-/- hTDP1 cells, no CPT, ATP luminescence, 48 h | Potency, µM (series often up to 46.2 µM), without a hit: at the top dose activity change, negative = growth inhibition, most hits filed as inhibitors | 420,000 tested, 15% active | AID 686978, 2013; also: % is scaled to controls: 0 for no effect and ±100 for the full control effect; nearly all actives have a fitted effect of over 55% in size
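Growth of hTDP1-complemented DT40 Tdp1-knockout cells is measured by ATP luminescence after at least 48 hr compound exposure at 37 °C, with DMSO substituting for the 20 nM CPT used in the parallel screen.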
Numbers without * were called inactive; ? = inconclusive; · = not tested or not shown; [ ] = dose if it differs, or a comment. Calls follow the shape of the dose curve; as a rule, active = well fitted curve in the direction sought with a large enough effect; inconclusive = small, poorly fitted or top-dose-only effect, or another doubt; inactive = no such curve, though single readings can be large; an effect the other way counts as inactive or inconclusive. Potency is read from the fitted curve at half-maximal effect.

SMILES	HepG2 viability	HT1080 IDH1KD tx	TGFb SMAD3 inh	DT40 TDP1 CPT	HT1080-NT tox	TDP1 cell noCPT
Cc1ccnc2ccc(Br)cc12	4.1%	·	-1.3%	-24.8%	·	-21.1%
Cc1ccc(C2CC(=O)n3nc(-c4ccc(Cl)cc4)nc3S2)cc1 (configuration not stated)	-43.8%	·	?	-28.9%	·	-26.2%
O=[N+]([O-])c1ccc(N=Nc2ncc[nH]2)cc1	-13.9%	6.51µM*	-11.4%	0.92µM*	18.4µM*	0.731µM*
COc1ccc(NC(=O)CCc2nc(-c3ccc(C)cc3)no2)cc1Cl	-35.2%	-21.1%	-3.4%	16.4µM*	-6.5%	16.4µM*
COc1cccc(NC(=O)c2ccc(NC(=O)C3CC(=O)OC34CCCCC4)cc2)c1 (configuration not stated)	-1.2%	1.3%	2.1%	18.4µM*	5.4%	?
Cc1ccc(C23CC4CC(CC(NC(=O)NCCN(C)C)(C4)C2)C3)cc1	-102.9%	?	?	?	20.6µM*	23.1µM*
S=C1NC(c2ccccc2)=CC(c2ccccc2)N1 (configuration not stated)	-2.5%	-4.8%	-0.5%	?	2.9%	29.1µM*
COc1ccc(CCNC(=O)CSc2nnc(-c3ccc(C)cc3)c(-c3ccc(C)cc3)n2)cc1OC	-34.9%	·	-10.1%	?	·	16.4µM*
CN(Cc1ccc(Cl)cc1)C(=O)CCl	-110.9%	16.4µM*	?	2.31µM*	?	2.59µM*
O=C(NC1CCCc2ccccc21)c1n[nH]c(=O)c2ccccc12 (configuration not stated)	-23.7%	9.2µM*	-24.7%	?	?	6.51µM*
Nc1cc(OCC(F)(F)F)cc([N+](=O)[O-])c1	-14.4%	2.2%	-3.4%	0.3%	4.4%	-7.2%
CC1Cc2ccccc2N1C(=O)CN(C)CC(=O)Nc1ccc(OC(F)(F)F)cc1 (configuration not stated)	-45.8%	-5.1%	?	14.6µM*	-19.8%	?
O=C(O)c1ccccc1Nc1ccc([N+](=O)[O-])c2nonc12	-9.3%	?	13.9%	-5.5%	-5.0%	?
Cc1onc(-c2ccccc2)c1C(=O)Nc1ccccc1NC(=O)c1c(-c2ccccc2)noc1C	-0.2%	21.1%	?	14.6µM*	19.1%	18.4µM*
Cc1c(C)n(C)c2ccc(C(=O)NCCCN3CCN(c4ccccc4F)CC3)cc12	-21.3%	?	?	9.2µM*	?	?
Cc1cc(C(=O)N2CCN(c3cccc(Cl)c3)CC2)c2c(C)nn(-c3ccccc3Cl)c2n1	-22.0%	·	?	?	·	29.1µM*
CCCN(CCC)c1nc(N)nc(C#N)n1	-12.7%	·	-9.9%	?	·	17.8µM*
Cc1ccc(NS(=O)(=O)c2c(C)noc2C)cc1	-1.0%	1.0%	-5.4%	3.7%	2.7%	2.6%
N#CC1(NC(=O)COc2cccnc2[N+](=O)[O-])CCCCC1	0.8%	-1.9%	-14.4%	-2.5%	-0.6%	-15.5%
COc1cc2nc(N(C)C)c(CNC3CCOC(C)(C)C3)cc2c(OC)c1OC (configuration not stated)	·	·	·	-6.7%[9.04 µM]	·	-23.2%

Source: PubChem
